Pf Dd2 inh – P. falciparum Dd2 growth inhibitors, primary screen, SYBR Green fluorescence, single dose replicates | activity change, % at 10 µM | 72 h; hits give low values | hit rate 2.3% among 94,000; in the data active = activity change below about -80%; inconclusive = no clear call, values can overlap the other calls
C diff HTS – C. difficile growth inhibitors, primary screen, HTS; Clostridium difficile clinical isolate growth, OD600, 24 h; hits give low values; hit rate 0.25% among 86,000; growth activity, negative = inhibition, % at 16 µg/mL (by protocol);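 active = mean growth activity at or below -80% and every replicate also at or below -80%; inconclusive = mean at or below -80% but some replicate above -80%; inactive = mean growth activity above -80%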
Hits are given with their value; i = inactive; ? = inconclusive; nt = no result given; ! = repeats disagree. The list is not random: actives were taken first. Their share in the collection is about 2.3%.

SMILES	Pf Dd2 inh	C diff HTS
C[C@H](CO)N1C[C@H](C)[C@H](CN(C)Cc2ccccc2)Oc2c(NC(=O)CCCCCC(=O)Nc3ccccc3N)cccc2C1=O	i	i
C/C=C/c1ccc([C@H]2[C@@H](CO)N(CC3CC3)[C@H]2CNS(C)(=O)=O)cc1	i	i
C/C=C/c1ccc([C@H]2[C@H](CO)N(c3nc(CC)cs3)[C@H]2CNC(C)C)cc1	-81	i
CCCNC(=O)N(C)C[C@H]1Oc2ncc(-c3ccc(C(=O)N(C)C)cc3)cc2C(=O)N([C@H](C)CO)C[C@@H]1C	i	i
COCC(=O)N1[C@@H]2c3ccc(-c4ccc(F)cc4)c(=O)n3C[C@@H]2[C@@H](CO)[C@@H]1C(=O)Nc1ccccc1	i	i
COc1ccc(NC(=O)N(C)C[C@H]2OCCCC[C@@H](C)Oc3ccc(NC(=O)c4ccccc4)cc3C(=O)N([C@@H](C)CO)C[C@H]2C)cc1	i	i
COc1ccc(NC(=O)Nc2ccc3c(c2)CC(=O)N([C@H](C)CO)C[C@H](C)[C@H](CN(C)C(=O)Nc2ccc(F)cc2)O3)cc1	i	i
COc1ccc2c3c([nH]c2c1)[C@@H](CO)N(C(=O)c1ccncc1)CC31CN(C(=O)c2ccncc2)C1	i	i
CCCN1C[C@H](C)[C@H](OC)CN(C)C(=O)c2ccc(NC(=O)c3cccc(F)c3)cc2OC[C@H]1C	i	nt
C[C@@H]1CCCCO[C@H](CN(C)C(=O)Nc2ccc(F)cc2)[C@@H](C)CN([C@@H](C)CO)C(=O)c2cc(NC(=O)Cc3ccccc3)ccc2O1	i	i
O=C(C[C@H]1CC[C@H](NC(=O)NC2CCCC2)[C@H](CO)O1)NCc1ccc(F)cc1	i	nt
O=C(C[C@@H]1C[C@@H]2c3cc(NC(=O)C4CCC4)ccc3O[C@@H]2[C@H](CO)O1)NCc1ccccc1F	i	i
COc1ccc(S(=O)(=O)N(C)C[C@H]2Oc3c(NC(=O)CCCCCC(=O)Nc4ccccc4N)cccc3C(=O)N([C@@H](C)CO)C[C@H]2C)cc1	-92	i
CCCN(C)C[C@H]1OCCCC[C@H](C)Oc2ccc(NS(=O)(=O)c3ccc(C)cc3)cc2C(=O)N([C@@H](C)CO)C[C@@H]1C	-90	i
N#C[C@H]1[C@H](c2ccccc2-c2ccc(F)cc2)[C@H](CO)N1c1ncc(-c2ccccc2)s1	i	i
C[C@H](CO)N1C[C@H](C)[C@@H](CN(C)C)Oc2ccc(NC(=O)C3CC3)cc2C1=O	i	i
COc1ccc(S(=O)(=O)N(C)C[C@H]2OCCCC[C@@H](C)Oc3ccc(NC(=O)Nc4cccc5ccccc45)cc3C(=O)N([C@H](C)CO)C[C@H]2C)cc1	-82	i
CCCNC(=O)N1C[C@H]2[C@@H](c3ccccc31)[C@H](CO)N2C(=O)NCCC	i	i
Cc1ccc(S(=O)(=O)N(C)C[C@H]2OCCCC[C@H](C)Oc3ccc(NC(=O)Nc4ccc5c(c4)OCO5)cc3C(=O)N([C@@H](C)CO)C[C@@H]2C)cc1	i	nt
C[C@H]1CN([C@@H](C)CO)C(=O)c2cc(C#CCc3ccccc3)cnc2O[C@@H]1CN(C)CC1CCCC1	-88	i
C[C@@H]1CN([C@H](C)CO)C(=O)Cc2cc(NC(=O)NC3CCCCC3)ccc2O[C@@H]1CN(C)C(=O)Nc1ccccc1	i	i
C[C@@H]1CN([C@H](C)CO)C(=O)c2cccc(NC(=O)CCCCCC(=O)Nc3ccccc3N)c2O[C@H]1CN(C)S(=O)(=O)c1ccc(Cl)cc1	i	i
CCC(=O)N(C)C[C@H]1Oc2cc(C#Cc3ccccc3)ccc2S(=O)(=O)N([C@@H](C)CO)C[C@@H]1C	-82.9	i
COc1cccc(S(=O)(=O)N(C)C[C@H]2Oc3ncc(C#CCN(C)C)cc3C(=O)N([C@@H](C)CO)C[C@H]2C)c1	i	i
COCC#Cc1cnc2c(c1)C(=O)N([C@@H](C)CO)C[C@@H](C)[C@@H](CN(C)Cc1ccccc1F)O2	i	i
SMILES	Pf Dd2 inh	C diff HTS
CO[C@H]1CN(C)C(=O)c2ccc(NC(C)=O)cc2OC[C@@H](C)N(Cc2ccncc2)C[C@H]1C	i	i
O=C(Nc1ccccc1)N1CCCCN2[C@H](C1)[C@@H](c1ccc(C#Cc3ccccc3)cc1)[C@@H]2CO	i	i
N#C[C@@H]1[C@H](c2ccccc2C2=CCCC2)[C@H](CO)N1C(=O)NC1CCCC1	i	i
CO[C@H]1CN(C)C(=O)c2ccc(NC(=O)C3CCC3)cc2OC[C@@H](C)N(C(=O)NC(C)C)C[C@@H]1C	i	i
Cc1ccc(S(=O)(=O)Nc2ccc3c(c2)C(=O)N([C@@H](C)CO)C[C@H](C)[C@@H](CN(C)C(=O)Nc2cccc4ccccc24)OCCCC[C@@H](C)O3)cc1	-85	i
COc1ccc2c3c(n(C)c2c1)[C@@H](CO)NCC31CCN(Cc2ccc(F)cc2)CC1	i	nt
C[C@H]1CN([C@@H](C)CO)S(=O)(=O)c2ccc(-c3cncnc3)cc2O[C@@H]1CN(C)Cc1ccncc1	i	i
COc1ccc(S(=O)(=O)N(C)C[C@@H]2Oc3c(NC(=O)CCCCCC(=O)Nc4ccccc4N)cccc3C(=O)N([C@@H](C)CO)C[C@@H]2C)cc1	i	i
COc1ccc(S(=O)(=O)Nc2ccc3c(c2)C(=O)N([C@@H](C)CO)C[C@H](C)[C@H](CN(C)C(=O)Nc2cccc4ccccc24)OCCCC[C@H](C)O3)cc1	-86	nt
C[C@@H]1CCCCO[C@H](CN(C)C(=O)Nc2cccc3ccccc23)[C@H](C)CN([C@H](C)CO)C(=O)c2cc(NC(=O)Cc3ccccc3)ccc2O1	-84	i
COc1ccc(C#Cc2cnc3c(c2)C(=O)N([C@@H](C)CO)C[C@H](C)[C@H](CN(C)CC2CC2)O3)cc1	i	i
CC(C)CC#Cc1cnc2c(c1)C(=O)N([C@H](C)CO)C[C@H](C)[C@H](CN(C)C(=O)c1cccnc1)O2	i	i
COc1ccc(CN2CC3(CN(Cc4ccccc4OC)C3)c3c([nH]c4cc(OC)ccc34)[C@H]2CO)cc1	i	i
C[C@@H]1CCCCO[C@H](CN(C)S(=O)(=O)c2ccc(F)cc2)[C@H](C)CN([C@H](C)CO)C(=O)c2cc(NC(=O)Nc3cccc4ccccc34)ccc2O1	i	i
C[C@H](CO)N1C[C@H](C)[C@H](CN(C)Cc2ccc(C(=O)Nc3ccccc3N)cc2)Oc2c(NC(=O)C3CCCCC3)cccc2C1=O	?	i
COc1cc(CN2CC3(CCN(C(=O)c4cccnc4)CC3)c3c([nH]c4cc(OC)ccc34)[C@@H]2CO)cc(OC)c1	-89	i
Cc1ccc(-c2ccc([C@@H]3[C@H](CO)N4CCCCN(C(=O)Nc5cccc(F)c5)C[C@@H]34)cc2)cc1	i	-98
CC(C)CNC[C@@H]1[C@@H](c2ccccc2)[C@@H](CO)N1Cc1ccc(F)cc1	-91	i
C[C@@H]1CN([C@H](C)CO)C(=O)c2c(c3ccccc3n2C)-c2ccccc2CO[C@@H]1CN(C)Cc1ccc2c(c1)OCO2	i	i
C[C@H]1CN([C@@H](C)CO)S(=O)(=O)c2ccc(C#Cc3ccccc3)cc2O[C@@H]1CN(C)S(=O)(=O)c1cn(C)cn1	-87	i
C[C@H]1CN([C@@H](C)CO)S(=O)(=O)c2ccc(-c3ccccc3)cc2O[C@H]1CN(C)C(=O)Nc1ccccc1F	-81	nt
O=C(C1CC1)N1CC[C@@H]2[C@H]1c1cc(C#Cc3ccccc3F)ccc1N[C@@H]2CO	i	i
C/C=C/c1ccc2c(c1)[C@H]1[C@H](CCN1C(=O)C1CCCC1)[C@@H](CO)N2	-85.8	i
C[C@@H]1CN([C@H](C)CO)C(=O)c2cc(NC(=O)Cc3ccccc3)ccc2O[C@@H](C)CCCCO[C@@H]1CN(C)C(=O)Nc1cccc2ccccc12	-92	i
C[C@H]1CN([C@@H](C)CO)C(=O)c2c(c3ccccc3n2C)-c2ccccc2CO[C@H]1CN(C)C(=O)Nc1ccccc1	i	nt

Screens from PubChem.
